Experimental data taken from PubChem BioAssay AID588511 (Johns Hopkins Ion Channel Center, 2011).
The whole screen tested about 310,000 compounds, of which about 3,600 (1.2%) were called active.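 How the source made its calls: active means ratio plate-corrected score three or more library SD toward inhibition, starting fluorescence score within five deviations; inactive means the rest.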 Many of the other results were omitted from the sample, so actives are more common in it than they were.

Biological target: Anoctamin-1 (Mus musculus) (UniProt Q8BHY3)
Sequence (Q8BHY3 whole entry, looked up): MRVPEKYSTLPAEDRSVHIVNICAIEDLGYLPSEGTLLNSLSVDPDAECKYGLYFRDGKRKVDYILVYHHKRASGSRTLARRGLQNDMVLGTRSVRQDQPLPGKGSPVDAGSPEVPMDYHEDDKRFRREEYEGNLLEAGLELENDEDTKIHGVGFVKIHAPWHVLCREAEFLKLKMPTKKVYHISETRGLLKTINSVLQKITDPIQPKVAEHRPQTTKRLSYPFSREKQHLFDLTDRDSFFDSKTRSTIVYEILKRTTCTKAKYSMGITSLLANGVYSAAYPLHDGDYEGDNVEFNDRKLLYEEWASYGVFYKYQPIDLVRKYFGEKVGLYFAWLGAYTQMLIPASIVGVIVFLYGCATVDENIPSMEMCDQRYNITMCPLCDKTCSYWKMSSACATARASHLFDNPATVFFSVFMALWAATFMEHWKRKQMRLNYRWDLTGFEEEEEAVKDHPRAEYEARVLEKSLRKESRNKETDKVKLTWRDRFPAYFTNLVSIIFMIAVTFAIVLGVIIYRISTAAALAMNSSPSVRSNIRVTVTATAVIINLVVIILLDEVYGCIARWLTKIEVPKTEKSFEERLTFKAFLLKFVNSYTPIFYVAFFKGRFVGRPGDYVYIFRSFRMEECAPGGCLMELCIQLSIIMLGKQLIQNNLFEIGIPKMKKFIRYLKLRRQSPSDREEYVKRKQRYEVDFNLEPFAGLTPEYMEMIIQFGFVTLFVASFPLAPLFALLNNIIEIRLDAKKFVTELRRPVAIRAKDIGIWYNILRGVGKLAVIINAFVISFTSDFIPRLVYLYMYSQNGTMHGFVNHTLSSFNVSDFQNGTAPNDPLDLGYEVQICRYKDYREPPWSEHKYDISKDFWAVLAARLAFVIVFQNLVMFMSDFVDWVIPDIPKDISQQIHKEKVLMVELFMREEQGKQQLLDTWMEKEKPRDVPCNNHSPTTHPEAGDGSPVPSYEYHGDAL
Assay: TMEM16A chloride channel inhibitors, primary screen, cell-based, HTS (AID 588511);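 on normalized B-score (activity score, 25-100; higher = stronger inhibition): score derived from kinetic fluorescence span divided by baseline fluorescence per well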
Details: HEK293 TMEM16A/YFP iodide influx fluorescence, ionomycin; at 10 µM

Row | SMILES | normalized B-score (activity score, 25-100; higher = stronger inhibition)
1 | Cc1nc2ccccc2cc1OCc1ccc(F)cc1 | 25 (active)
2 | CCCCOc1ccc(-c2ncc(C(=O)OCC)c(N)n2)cc1 | inactive
3 | Cc1ccc(-n2[nH]c(C)c(/C=N/N3C(=O)c4cccc5cccc(c45)C3=O)c2=O)cc1 | 100 (active)
4 | Cc1cc(-c2ccc(C)c(S(=O)(=O)NC(C)Cc3ccco3)c2)on1 (stereo not drawn) | inactive
5 | Cc1ccc(Nc2cc(=O)n(C3CCCCC3)c(=O)[nH]2)cc1C | inactive
6 | Cc1nnc(SCCCCSc2nnc(C)c(=O)[nH]2)[nH]c1=O | inactive
7 | Cc1ccc(C2(C(F)(F)F)N=C3Sc4cc(C)cc(C)c4N3C(=O)N2)cc1 (stereo not drawn) | inactive
8 | COc1ccc(OC)c(C2C3=C(N=c4s/c(=C\c5cccc(O)c5)c(=O)n42)c2ccccc2CC3)c1 (stereo not drawn) | inactive
9 | O=C(Nc1nc2ccccc2s1)c1ccc2c(c1)OCO2 | inactive
10 | O=c1c(-c2ccc3c(c2)OCCO3)c(C(F)(F)F)oc2cc(O)cc(O)c12 | inactive
11 | C=CCn1c2ccccc2c2nnc(SCc3[nH]c(=O)[nH]c3C(=O)CCCCC(=O)OCC)nc21 | inactive
12 | CCN(CC)CCCNC(=O)CCn1nc(-c2ccc(Cl)cc2)ccc1=O | inactive
13 | CC1=CC2=NC(=O)/C(=C/c3coc4ccccc4c3=O)C(=N)N2O1 | inactive
14 | CS(=O)(=O)c1sc(C(=O)NC(=S)Nc2ccc(OC(F)(F)F)cc2)c2c1C=CCC2 | inactive
15 | CC(=O)NC1C(Oc2ccc(C=O)cc2)OC(COC(C)=O)C(OC(C)=O)C1OC(C)=O (stereo not drawn) | inactive
16 | CCOC(=O)c1ccc(NC(=O)c2cccnc2)cc1 | inactive
17 | Cc1ccc(S(=O)(=O)N2[C@@H](c3cccc(Cl)c3)C(C(=O)O)=CC[C@H]2c2ccc(Cl)c(Cl)c2)cc1 | 100 (active)
18 | Cc1ccccc1NC(=O)NCC1CCN(Cc2cccc(Cl)c2)CC1 | inactive
19 | O=C(Nc1ccnn1C1CCN(C/C=C/c2ccc(F)cc2)CC1)C1CCCC1 | inactive
20 | CC(=O)Nc1ccc(NC(=O)[C@@H](NC(=O)c2cccc(C)c2)C(C)C)cc1 | inactive
21 | O=C(CSc1nnc2c(n1)[nH]c1ccccc12)NC1CCCCC1 | inactive

Row | SMILES | normalized B-score (activity score, 25-100; higher = stronger inhibition)
22 | c1ccc(-c2nnc(SCc3nc4ccccc4[nH]3)o2)cc1 | 25 (active)
23 | O=C(CNC(=O)c1ccccc1)Oc1ccc([N+](=O)[O-])cc1 | inactive
24 | C=C(C)c1cccc(C(C)(C)NC(=O)N2CCN(c3ncccn3)CC2)c1 | inactive
25 | O=C(NNC(=S)NCc1ccco1)C(c1ccccc1)c1ccccc1 | inactive
26 | Cc1ccccc1C(=O)N1CCC(C(=O)Oc2ccc(C#N)cc2)CC1 | inactive
27 | CCNC(=O)CSc1nc(-c2ccccc2)cs1 | inactive
28 | CC(C)C[C@@H](COc1ccccc1)N1CCN(CC(C)C)CCC1=O | inactive
29 | CC(Sc1nnc(Cc2ccc([N+](=O)[O-])cc2)o1)C(N)=O (stereo not drawn) | inactive
30 | COc1ccc(C(=O)OCC(=O)Nc2ccc3[nH]c(=O)[nH]c3c2)c(OC)c1OC | inactive
31 | CC(=O)N1CCc2cc(S(=O)(=O)NC3CCCCC3)ccc21 | inactive
32 | CC1CCCCN1C(=O)Cn1c(=O)oc2cc(S(=O)(=O)N3CCCCC3)ccc21 (stereo not drawn) | inactive
33 | O=C(/C=C/c1ccc(F)cc1)Nc1cccc(S(=O)(=O)Nc2cccc(C(F)(F)F)c2)c1 | inactive
34 | OC(c1ccccc1)C(CN1CCOCC1)c1ccccc1 (stereo not drawn) | inactive
35 | CCn1c(SCC(=O)NCC2CCCO2)nc2cc(S(=O)(=O)N3CCCCC3)ccc21 (stereo not drawn) | inactive
36 | CN(C)c1cc[n+](Cc2ccccc2)cc1 | 25 (active)
37 | COC(=O)c1ccccc1NS(=O)(=O)c1ccc2[nH]c(=O)[nH]c2c1 | inactive
38 | COc1cccc(OC)c1C(=O)N1CCN(Cc2cccnc2)CC1 | inactive
39 | COc1ccc(-c2nnc(SCC(=O)c3ccc4c(c3)OCCO4)o2)cc1 | inactive
40 | CC(=O)Nc1ccc(S(=O)(=O)Nc2cc(C)cn(Cc3ccc(C)cc3)c2=O)cc1 | inactive
41 | COc1ccc(C(=O)NC(=S)NNC(=O)c2c(-c3ccccc3)noc2C)cc1 | 100 (active)
42 | CCN(CC)S(=O)(=O)c1ccc(N(C)Cc2cccc(OC)c2OC)nc1 | 25 (active)

Row | SMILES | normalized B-score (activity score, 25-100; higher = stronger inhibition)
43 | O=C(CCCN1CCc2[nH]c3ccc(F)cc3c2C1)c1ccc(F)cc1 | inactive
44 | Cc1ccc(NC(=O)CN2C(=O)NC(C)(c3ccc(Cl)cc3)C2=O)c(Br)c1 (stereo not drawn) | inactive
45 | Cc1cc(=O)oc2cc(OCC3CC(c4ccccc4Cl)=NO3)ccc12 (stereo not drawn) | inactive
46 | O=C(Nc1ccccc1)c1ccc2c(c1)OCCCO2 | inactive
47 | CCOC(=O)c1cc2cc(-c3c(C(=O)OCC)oc4cc(O)cc(O)c4c3=O)ccc2o1 | 100 (active)
48 | Cc1ccc(C)c(N2CCN(C(=O)CCCCCn3c(=S)[nH]c4ccc(N5CCOCC5)cc4c3=O)CC2)c1 | inactive
49 | O=C(O)c1ccc(-n2nc(-c3ccccc3)c3ccccc3c2=O)cc1 | inactive
50 | Cn1nccc1C(=O)NC1CCCc2c1cnn2-c1ccccc1F (stereo not drawn) | inactive
51 | CC(=O)N(c1ccc2oc(=O)sc2c1)S(=O)(=O)c1ccc(C)cc1 | inactive
52 | COC(=O)c1cc(NC(=O)c2cc(C(C)(C)C)nn2Cc2cccc(C)c2)ccc1N1CCOCC1 | inactive
53 | Cc1ccc([C@@H]2CC=C(C(=O)O)[C@H](c3cccc(Cl)c3)N2S(=O)(=O)c2ccc(C)cc2)cc1 | inactive
54 | CC1(C)CCc2nc(SCc3ccccc3)c(C#N)cc2C1 | inactive
55 | O=[N+]([O-])c1cc(Cl)cc(/C=N/NC(=S)Nc2cc(S(=O)(=O)N3CCOCC3)ccc2Cl)c1O | 100 (active)
56 | Cc1cccc(C)c1N1C(=O)CN(Cc2ccccc2)C1=S | inactive
57 | O=C(O)c1ccc(NC(=O)C2CCCCC2)cc1 | 100 (active)
58 | O=C(Nc1cccc(Cl)c1)Nc1ccccc1NS(=O)(=O)c1cccs1 | 100 (active)
59 | CCCCCCCCn1c2c(c(=N)c3c1CCC3)CCCC2 | 100 (active)
60 | O=C(NCc1ccc(F)cc1)C(c1ccccc1)N(C(=O)c1csnn1)C1CC1 (stereo not drawn) | inactive
61 | Fc1cc(F)c2nc(Nc3nc4c(F)cccc4s3)sc2c1 | 100 (active)
62 | COc1ccc(CCNC(=O)c2nnc(CS(=O)(=O)c3ccccc3)o2)cc1OC | inactive
63 | CCOC(=O)C1CCN(C(=O)C2CCCN(S(=O)(=O)c3ccc(OC)c(Cl)c3)C2)CC1 (stereo not drawn) | inactive
